# From the supplement of paper PMC6555819
# Tested on: LXRa homodimer (NR concentration 270 nM)
# Assay: PBM binding z-score (relative to random genomic background probes); higher = stronger binding; sequences stand for … in GC…GCGATTGACAGCGTAGAATGAAGG
# Outline: (§1)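 Custom Agilent 4×180K protein-binding microarrays carried double-stranded probes, each with a 34-nt variable region. These regions held direct-repeat seeds, single-nucleotide variants, half-site ablations and random human genomic background sequences. Ligand-free nuclear receptor dimers were incubated on the arrays for 1 h, antibodies against each partner (one per run) detected binding, and scanned fluorescence was regression-normalized. Binding z-scores take the random background probes as reference.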
row,Sequence,PBM binding z-score
1,TCTATTTGTTGAAGGGCAACCGACGAGTCCGTTT,0.754
2,AGAACGAGGGCTCGCTGAGTTGATAGCAGAGTAG,-0.835
3,GATACAGGGTAAAGGCCAGAGTACGCGTATTGAT,-0.132
4,CCGACTGGGCCAAGGTCATTGATCAGTCAAAGCA,0.884
5,CTTCAAAGTTCAACTAAGGTAACGTAAAGCACGC,5.24
6,GCTATCAGTTGAAAGGGCAACCGAATGATTCTCG,0.000257
7,ATCTCTAGGTAAAAGTTCCGTGAATCCCGAGGAT,-0.0221
8,TCGAGTAGGTTGGTCGGGGCATTCAGCCAACATA,-0.443
9,AGAATGATGTTACCAAAGATCAGGGAAACGCTTG,-0.229
10,CCTACTGGGCCAAACAGGTCATTGATGCCGATAA,0.657
11,CCTACTTGGCCATCAGGTCATTGATATCAACGTT,2.06
12,CCTTACGGGTCAAGGTTAAAGCACGGGTGGTACG,0.272
13,TCTAGATGGTCACGGAGGTCACACACGACGGGTA,2.8
14,CAAACTAGGGCAAGAGGTCAAAGTCCGCTTCCCG,4.65
15,TCTTGTAGATCAGCAGGTTAAGAAAGCTGGCCAA,-0.357
16,ATCGGAAGGTCGAAGGTGAGTATACCCACCCGAA,-0.0479
17,CCTTACGGGTCACGAGGATATAGCACGACGAGCG,0.0313
18,TCTTGTAGATCAACAGGAGGTTAGGAAAGATCGA,-0.326
19,CCTTACGGGTCACTGACGGGTTATAGCATTTGGA,0.0563
20,TCTGATAGGTCAACGATGGTCAGCTAATCTGCTA,0.975

row,Sequence,PBM binding z-score
1,CAAACTAGGTCACAGAGGTCATAGTCCGTGCGTA,6.94
2,TCTATTAGTTGAAGGGCAAACGACGAGTCCGTTT,0.6
3,ATATGTAGGTTATCGGGTCGTTCAGTTTGCGCAT,0.76
4,CCGACTGGGGCATACGGTTACCATAAGCCAGCCC,-0.334
5,ACTCGGAGGACAAAGATCAGAGCTACGCCAGTGA,-0.56
6,AGAATGAGGTTATACGTCGATCAGGGAAGAAAGT,-0.164
7,AGAATGAGGTTAAGCTCAGGGAAACAGAATACAT,-0.491
8,CGTCCAAGGTCATAGGAGGTCAGAGAAGACAGAT,5.01
9,CGTCAAAGTTCAATTAAGGTAACGTAAAGCACGC,3.51
10,CTCGAAAGGTCGTACTCAGGTGAGTATACCAAAC,0.513
11,CTCGAAAGGTCGATTGAGGTGAGTATACGGATAA,-0.0633
12,CTCGAAAGGTCGTGCTCAGGTGCGTATACCAAAC,0.109
13,ATCTCTAGGTAAGACTCAGTTCACTGAAGAACGC,0.58
14,CCTTACGCGTCACTGACAGGTTATAGCATTTGGA,0.568
15,TTACCAATGTGAAAGGTCGTTGATGCACGCCTTG,0.874
16,TAGCCTAGGTCATGCGGGCCAGAATAGTGTCGGC,0.255
17,CCTTACGAGTCACGAGGTTATAGCACGACGAGCG,0.451
18,AGAATGAGGTTATACGTAGAACAGGGAAGAAAGT,-0.14
19,CCTGCTGGGCCATCAGGTCATTGATATCAACGTT,0.504
20,AGTCAAAGTTCACTAGCTAACGTAAGATTCAGCT,2.93

# Tested on: LXRb:RXRa (NR concentration 270 nM, RXRa partner concentration 90 nM)
# Assay: as above
# Outline: as §1
row,Sequence,PBM binding z-score
1,TCTATTTGTTGAAGGGCAACCGACGAGTCCGTTT,0.891
2,AGAACGAGGGCTCGCTGAGTTGATAGCAGAGTAG,-0.918
3,GATACAGGGTAAAGGCCAGAGTACGCGTATTGAT,0.0218
4,CCGACTGGGCCAAGGTCATTGATCAGTCAAAGCA,2.65
5,CTTCAAAGTTCAACTAAGGTAACGTAAAGCACGC,4.06
6,GCTATCAGTTGAAAGGGCAACCGAATGATTCTCG,0.46
7,ATCTCTAGGTAAAAGTTCCGTGAATCCCGAGGAT,-0.0121
8,TCGAGTAGGTTGGTCGGGGCATTCAGCCAACATA,-0.0412
9,AGAATGATGTTACCAAAGATCAGGGAAACGCTTG,-0.18
10,CCTACTGGGCCAAACAGGTCATTGATGCCGATAA,1.55
11,CCTACTTGGCCATCAGGTCATTGATATCAACGTT,2.21
12,CCTTACGGGTCAAGGTTAAAGCACGGGTGGTACG,3.14
13,TCTAGATGGTCACGGAGGTCACACACGACGGGTA,3.49
14,CAAACTAGGGCAAGAGGTCAAAGTCCGCTTCCCG,4.67
15,TCTTGTAGATCAGCAGGTTAAGAAAGCTGGCCAA,0.167
16,ATCGGAAGGTCGAAGGTGAGTATACCCACCCGAA,1.23
17,CCTTACGGGTCACGAGGATATAGCACGACGAGCG,3.62
18,TCTTGTAGATCAACAGGAGGTTAGGAAAGATCGA,0.179
19,CCTTACGGGTCACTGACGGGTTATAGCATTTGGA,3.42
20,TCTGATAGGTCAACGATGGTCAGCTAATCTGCTA,3.31

row,Sequence,PBM binding z-score
1,CAAACTAGGTCACAGAGGTCATAGTCCGTGCGTA,5.6
2,TCTATTAGTTGAAGGGCAAACGACGAGTCCGTTT,1.3
3,ATATGTAGGTTATCGGGTCGTTCAGTTTGCGCAT,1.73
4,CCGACTGGGGCATACGGTTACCATAAGCCAGCCC,-0.388
5,ACTCGGAGGACAAAGATCAGAGCTACGCCAGTGA,-0.616
6,AGAATGAGGTTATACGTCGATCAGGGAAGAAAGT,1.29
7,AGAATGAGGTTAAGCTCAGGGAAACAGAATACAT,1.79
8,CGTCCAAGGTCATAGGAGGTCAGAGAAGACAGAT,6.38
9,CGTCAAAGTTCAATTAAGGTAACGTAAAGCACGC,3.7
10,CTCGAAAGGTCGTACTCAGGTGAGTATACCAAAC,3.59
11,CTCGAAAGGTCGATTGAGGTGAGTATACGGATAA,2.93
12,CTCGAAAGGTCGTGCTCAGGTGCGTATACCAAAC,2.86
13,ATCTCTAGGTAAGACTCAGTTCACTGAAGAACGC,0.734
14,CCTTACGCGTCACTGACAGGTTATAGCATTTGGA,0.697
15,TTACCAATGTGAAAGGTCGTTGATGCACGCCTTG,1.91
16,TAGCCTAGGTCATGCGGGCCAGAATAGTGTCGGC,1.79
17,CCTTACGAGTCACGAGGTTATAGCACGACGAGCG,1.22
18,AGAATGAGGTTATACGTAGAACAGGGAAGAAAGT,1.56
19,CCTGCTGGGCCATCAGGTCATTGATATCAACGTT,1.18
20,AGTCAAAGTTCACTAGCTAACGTAAGATTCAGCT,3.04
